Assays:
Experiment in all cases: PBM binding z-score (relative to random genomic background probes); higher = stronger binding; sequences stand for … in GC…GCGATTGACAGCGTAGAATGAAGG
[1] = tested on: FXR:RXRa (NR concentration 270 nM, RXRa partner concentration 90 nM)
Procedure, shortened: (§1)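 Each nuclear receptor dimer, without ligand, was incubated for 1 h on custom Agilent 4×180K protein-binding microarrays. Binding was detected with antibodies against each partner (one per run), and scanned fluorescence was regression-normalized. The binding z-scores are referenced to random human genomic background probes.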

[2] = tested on: LXRa:RXRa (NR concentration 270 nM, RXRa partner concentration 90 nM)
Procedure, shortened: as §1

[3] = tested on: LXRa homodimer (NR concentration 270 nM)
Procedure, shortened: as §1

[4] = tested on: LXRb:RXRa (NR concentration 270 nM, RXRa partner concentration 90 nM)
Procedure, shortened: as §1

[5] = tested on: LXRb homodimer (NR concentration 270 nM)
Procedure, shortened: as §1

[6] = tested on: PPARa:RXRa (NR concentration 270 nM, RXRa partner concentration 90 nM)
Procedure, shortened: as §1

[7] = tested on: PPARg:RXRa (NR concentration 180 nM, RXRa partner concentration 90 nM)
Procedure, shortened: as §1

[8] = tested on: PPARg:RXRa 270nM:90nM, anti-RXR (NR concentration 270 nM, RXRa partner concentration 90 nM)
Procedure, shortened: as §1

[9] = tested on: PPARg:RXRa 30nM:10nM, anti-RXR (NR concentration 30 nM, RXRa partner concentration 10 nM)
Procedure, shortened: as §1

[10] = tested on: PPARg:RXRa 90nM:30nM, anti-RXR (NR concentration 90 nM, RXRa partner concentration 30 nM)
Procedure, shortened: as §1

Sequence	PBM binding z-score [1]	PBM binding z-score [2]	PBM binding z-score [3]	PBM binding z-score [4]	PBM binding z-score [5]	PBM binding z-score [6]	PBM binding z-score [7]	PBM binding z-score [8]	PBM binding z-score [9]	PBM binding z-score [10]
ATACCAAGGAGATCGTGAGGTCGTTGATACTAAC	0.608	0.359	0.339	0.531	-0.481	0.547	0.375	-0.542	-0.0699	-0.394
ATCTCTAGGTAACCAAGTTCAGTGACTGCCGAAC	0.544	1.09	1.07	0.872	0.838	1.24	0.732	1.15	0.402	0.958
TCTTGTAGATCAAAGGTTCAGAAAGCCGAAGCCT	0.694	0.971	0.565	0.863	0.0761	2.17	3.23	5.21	4.26	5.21
TCTGCTAGGTCAGTGGGTCAGCTAACGAGCTGCC	1.49	1.09	-0.548	0.738	0.0153	3.41	5.03	4.53	2.11	3.51
GGAACGAGGGCAAAGTTGAGAGCATCTGTCGACG	1.68	1.11	-0.49	1.03	-0.383	4.56	8.2	7.84	7.2	8.99
TCTTGTAGATCAAAGGTTAACAAAGCCGAAGCCT	1.99	2.08	-0.0148	2.16	0.107	4.9	8.48	8.41	7.57	9.81
CGAACTAGATCAGAACAGGACAGTGAAGGATGAT	-0.267	-0.369	-0.16	-0.794	-0.0768	-0.51	0.886	-0.506	0.112	-0.125
AATACAGGATCATCGTAGGCCAGAGTACGCACAG	-0.0228	0.0727	0.0212	0.0447	0.414	-0.0183	0.976	0.159	0.238	0.209
TCGATTAGGTTAGTCGGGGCATTCAGCCAACATA	0.428	0.421	-0.073	0.839	-0.164	0.801	-0.279	1.29	2.61	1.79
CCCAGCAGGCCAATCTGGGTCACTCAAGGCTTGA	0.369	1.43	-0.513	0.944	-1.13	3.19	1.76	2.13	-0.161	1.13
GCTGCTAGGTCACCTGATGGTCAGCTAAAGCTCG	3.25	2.4	-0.338	1.66	-0.22	3.22	2.21	2.86	0.569	1.95
ACTAGCAGCCCAAGGGTCACTCAAGATTAGTCCG	2.27	2.63	0.353	2.75	-0.34	3.14	2.69	3.61	1.43	3.21
CCGAATAGGTTATGGGGCATTCAGGCAACGGTGA	0.575	0.686	-0.0267	1.02	-0.297	2.16	1.97	3.14	0.896	2.04
CCGTCTGGGGCAAGGTTACCATAACGCACAGCCA	0.304	0.595	-0.295	0.486	-1.06	1.47	1.66	2.36	0.376	1.93
AGAACGAGGGCAATGAGTTGTTAGCACGGGTGGC	0.161	0.00811	-0.446	-0.26	-1.01	1.23	1.18	0.817	0.096	0.514
ATCGAAAGGTCGAAGGGGAGTATACCCACCCGAA	4.05	3.15	0.303	2.7	0.76	4.19	3.19	2.91	1.16	1.99
CAGCCTAGGTCAGGGACAGTATAGGAGGAACGTT	1.72	1.1	-0.189	0.879	-0.664	2.34	1.26	1.07	0.251	0.563
TAGCCTAGTTCATGGGCCAGTATACCACGCGAAC	0.00503	0.504	-0.133	0.304	-0.689	0.867	0.6	0.24	-0.416	0.104
ATCTCTAGGTAACAAGTTCAGAGAAAGAGAGGAC	0.853	0.957	0.71	0.814	0.838	1.67	1.71	2.04	0.949	1.76
TCTAGTTGGTCACCGAGGTCACACACGACGGGTA	3.85	3.58	2.2	3.85	1.18	4.41	3.75	4	3.5	3.89
ATCCCTAGGTAAAAGTTCAGTGAATCCCGAGGAT	0.811	1.11	0.954	0.838	0.347	2.71	3.92	4.85	3.04	4.55
TCGCCTAGGTCATTCAGGGGCCAGTATAGAAAGC	4.82	3.45	0.443	3.13	0.742	3.8	1.91	2.45	2.3	2.02
TGTAGTTGGTCAAAGGTCACACACTCGAAATGCG	5.82	5.9	3.8	5.42	1.98	6.69	11	9.78	10.1	11.7
CAAACTAGGTTACCGGAAGGTCAAAGTCCGCATG	4.06	5.04	4.5	4.05	1.13	4.85	6.22	5.55	2.78	4.83
CCGAGTAGGTTATGGGGCTTTCAGGCAACGGTGA	0.104	0.374	-0.409	0.503	-0.205	1.34	1.69	2.5	0.331	1.54
